Measurements as given in PubChem BioAssay AID933 (National Center for Advancing Translational Sciences (NCATS), 2007).
Records with an inconclusive call do not appear. Activity calls are given as the source filed them. The call rests on the fitted dose curve; in most records, active means well fitted activation curve with a large enough effect in the signal ratio, with a control signal flat; inconclusive means small, poorly fitted or top-dose-only effect, or a change in a side signal; inactive means flat fitted curve, though single readings scatter; the % refers to the signal ratio.

Each molecule was assayed against Thyrotropin receptor (Homo sapiens) (UniProt P16473) (assay: Secondary Concentration-Response Assay for Agonists of the Thyroid Stimulating Hormone Receptor: HTRF Activity Detection). Details: HEK293-TSHR cells, cAMP HTRF ratio, 30 min; series mostly up to 91.7 µM; activation: at the top concentration.
How it was run: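 cAMP accumulation was detected by antibody-based HTRF, excitation 330 nm, emissions 615 and 660 nm. Compounds acted for 30 min at room temperature on stably TSHR-transfected HEK 293 cells, with phosphodiesterase inhibitor RO 20-1724 (100 uM) in the medium.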
Potency means the concentration at half of the fitted maximal effect.
Wherever activation is given: % of control where 0% means no effect.

Sequence of Thyrotropin receptor (Homo sapiens) (P16473 whole entry, looked up): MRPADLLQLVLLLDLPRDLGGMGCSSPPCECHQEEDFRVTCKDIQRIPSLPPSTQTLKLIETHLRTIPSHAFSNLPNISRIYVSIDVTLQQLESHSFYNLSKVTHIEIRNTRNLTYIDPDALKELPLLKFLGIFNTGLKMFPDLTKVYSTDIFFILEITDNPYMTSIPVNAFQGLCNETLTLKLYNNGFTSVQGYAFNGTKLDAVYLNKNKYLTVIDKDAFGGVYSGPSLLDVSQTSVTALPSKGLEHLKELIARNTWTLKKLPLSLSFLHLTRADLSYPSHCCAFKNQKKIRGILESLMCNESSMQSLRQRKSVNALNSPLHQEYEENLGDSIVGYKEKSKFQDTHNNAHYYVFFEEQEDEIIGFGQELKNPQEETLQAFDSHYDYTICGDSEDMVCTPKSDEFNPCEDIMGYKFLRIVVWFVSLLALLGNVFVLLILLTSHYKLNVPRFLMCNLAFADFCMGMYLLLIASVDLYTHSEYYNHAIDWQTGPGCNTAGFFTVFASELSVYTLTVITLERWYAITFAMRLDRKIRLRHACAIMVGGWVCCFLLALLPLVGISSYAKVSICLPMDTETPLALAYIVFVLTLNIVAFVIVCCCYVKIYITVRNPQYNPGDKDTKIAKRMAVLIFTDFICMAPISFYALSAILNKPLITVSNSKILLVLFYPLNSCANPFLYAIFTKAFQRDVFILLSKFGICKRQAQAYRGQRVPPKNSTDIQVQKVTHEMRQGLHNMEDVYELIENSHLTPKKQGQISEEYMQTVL

activation, inactive:
COc1cc(C2Nc3ccccc3C(=O)N2Cc2ccco2)ccc1O (stereo not given) 1.67%, COc1ccc(C2Nc3ccccc3C(=O)N2c2ccccc2)cc1COc1ccc(NC(C)=O)cc1 (stereo not given) 6.51%, CC(=O)Nc1ccc(C2Nc3ccccc3C(=O)N2C2CCCCC2)cc1 (stereo not given) 0.608%, O=C(c1ccc(Br)o1)N(Cc1ccccc1)c1ccccn1 0.801% [at 0.00035 µM], COc1ccc(C2Nc3ccccc3C(=O)N2Cc2ccccc2)cc1CSc1ccccn1 (stereo not given) 0.775%, COc1ccc(C2Nc3ccccc3C(=O)N2Cc2ccccc2)cc1COc1ccc(C)cc1 (stereo not given) 18.2%, COc1ccc(C2Nc3ccccc3C(=O)N2c2ccc(C)cc2)cc1Cn1cc([N+](=O)[O-])cn1 (stereo not given) 2.13%, COc1ccc(C2Nc3ccccc3C(=O)N2Cc2ccccc2)cc1COc1ccccn1 (stereo not given) 1.5%, COc1ccc(C2Nc3ccccc3C(=O)N2Cc2ccccc2)cc1COc1ccc(NC(=O)c2ccccc2)cc1 (stereo not given) 8.86%, COc1ccc(C2Nc3ccccc3C(=O)N2Cc2ccccc2)cc1COc1ccc(F)cc1 (stereo not given) 16.4%, Cc1cc(-n2c(C)cc(C(=O)CSc3nnnn3-c3ccc(Cl)cc3)c2C)no1 1.18% [at 0.00035 µM], COc1ccc(-c2nc3ccc(Cl)cc3c(=O)n2Cc2ccccc2)cc1COc1ccc(NC(C)=O)cc1 20.5%, O=C1c2ccccc2NC(c2ccc3c(c2)OCCO3)N1c1ccc2c(c1)OCCO2 (stereo not given) 2.01%, COc1cccc(OCc2cc(C3Nc4ccccc4C(=O)N3Cc3ccco3)ccc2OC)c1 (stereo not given) 0.612%, CCCN1C(=O)c2ccccc2NC1c1ccc(OC)c(COc2ccc([N+](=O)[O-])c(C)c2)c1 (stereo not given) 1.36%, O=C(c1ccccc1O)N(Cc1ccco1)Cc1ccco1 6.56%, COc1ccc(C2Nc3ccccc3C(=O)N2Cc2ccccc2)cc1OCc1ccc(NC(C)=O)cc1 (stereo not given) 11.9%, COc1ccc(C2Nc3ccccc3C(=O)N2Cc2ccco2)cc1COc1ccc(N)cc1 (stereo not given) 30.9%, CCCC(=O)C1=C(SCC)CC(C)(C)C(C(=O)OC)C1=O (stereo not given) 0.0277% [at 0.00035 µM], COc1ccc(CN(Cc2ccccc2)C(=O)c2ccno2)cc1COc1ccc(NC(C)=O)cc1 29.6%, COc1cccc(-c2nc(SC)nc3sc(C(=O)NC(C)(C)C)c(N)c23)c1 28.5%, Cc1ccccc1N1CCN(c2ncnc3c2cnn3Cc2ccc(Cl)cc2)CC1 -0.314% [at 0.00035 µM], O=c1c2c(-c3ccccc3)csc2ncn1/N=C/c1cn(-c2ccccc2)nc1-c1cccs1 0.928%, COC(=O)c1cc(C(=O)OC)cc(N2C(=O)CC(Sc3nc(C)cc(C)n3)C2=O)c1 (stereo not given) -0.898% [at 0.00035 µM], COc1cccc2cc(C(=O)N(Cc3cccs3)Cc3cccs3)c(=O)oc12 2.56%, COc1ccc(C2Nc3ccccc3C(=O)N2c2ccc(F)cc2)cc1Cn1nnc2ccccc21 (stereo not given) 2.13%, O=C1C2C3CCCC3=C3CCCC3C2C(=O)N1c1ccc(F)cc1 (stereo not given) 3.38%, COc1ccc(C2Nc3ccccc3C(=O)N2c2ccccc2)cc1COc1ccccn1 (stereo not given) 1.03%, Brc1ccc(Oc2nnnn2-c2ccccc2)cc1 -1.07% [at 0.00035 µM], COc1cc(OC)cc(C(=O)N2c3ccc(F)cc3CCC2C)c1 (stereo not given) -0.327% [at 0.00035 µM], COc1ccc(C2NC(=O)c3ccccc3N2)cc1COc1ccc(NC(C)=O)cc1 (stereo not given) 21.9%

Potency, inactive:
NC(=O)c1nsc(C(=O)N(CC(=O)NCc2ccc3c(c2)OCO3)C2CCCC2)c1N

Potency, active:
COc1ccc(C(=O)N(Cc2ccccc2)Cc2ccc(OC)c(COc3ccc(NC(C)=O)cc3)c2)cc1 12.6 µM, COc1ccc(-c2nc3ccccc3c(=O)n2Cc2ccccc2)cc1COc1ccc(NC(C)=O)cc1 8.91 µM, COc1ccc(C2Nc3ccc(NC(C)=O)cc3C(=O)N2Cc2ccccc2)cc1COc1ccc(NC(C)=O)cc1 (stereo not given) 15.8 µM
